Measurements from PubChem BioAssay (EPA / NIEHS).
Results filed as inconclusive are left out. Calls of active or inactive are those of the source. Rule for the calls: active = hit-call score of the fitted dose curve at least 0.9, where 1 is the maximum; inconclusive = response in the unintended direction; inactive = score below 0.9.

Tested on: guinea pig Muscarinic, Peripheral (Mperiperal) Receptor, Non-selective Binding, gene 100379235
Test: NVS_GPCR_gMPeripheral_NonSelective: NovaScreen (NVS) G Protein-Coupled Receptor Assay for guinea pig Muscarinic, Peripheral (Mperiperal) Receptor, Non-selective Binding (AID 2283250)
Description: NVS_GPCR_gMPeripheral_NonSelective is a biochemical, single-readout assay that uses extracted gene-proteins from Guinea pig bladder membranes in a tissue-based cell-free assay. Measurements were taken 1 hour after chemical dosing in a 48-well plate.NVS_GPCR_gMPeripheral_NonSelective is one of one assay component(s) measured or calculated from the NVS_GPCR_gMPeripheral_NonSelective assay. It is designed to make measurements of radioligand binding, a form of binding reporter, as detected with scintillation counting signals by Filter-based radiodetection technology.Data from the assay component NVS_GPCR_gMPeripheral_NonSelective was analyzed into 1 assay endpoint. This assay endpoint, NVS_GPCR_gMPeripheral_NonSelective, was analyzed in the positive analysis fitting direction relative to DMSO as the negative control and baseline of activity. Using a type of binding reporter, loss-of-signal activity can be used to understand changes in the binding as they relate to the gene Chrm3. Furthermore, this assay endpoint can be referred to as a primary readout, because the performed assay has only produced 1 assay endpoint. To generalize the intended target to other relatable targets, this assay endpoint is annotated to the gpcr intended target family, where the subfamily is rhodopsin-like receptor.
Binding assays used specific radioligands (tritiated, iodinated) with non-radioactive competitive displacement ligands in agonist or antagonist protocols (as indicated) and various reference compounds and inhibitors to titrate specific binding to receptors and transporters. Most enzyme assays (CYPs, kinases, phosphatases, proteases, HDACs) used recombinant protein and specific substrates (fluorescence mostly, some colorimetric and radioactive) and inhibitors, followed by a biochemical separation of substrate and product. All assays for the biochemical HTS were initially run in duplicate at a single concentration (10 uM for CYP450 assays and 25 uM for all others). Assay-chemical combinations meeting a pre-defined threshold (e.g., 30% inhibition and other criteria defined below) were then run in singleton concentration-response format with maximum concentration of 20 uM for CYPs and 50 uM for all others. Each assay was run with positive and negative controls, and concurrent controls on every plate. The follow-up (secondary) screen tested active chemical-pairs in concentration series, as well as a few additional assays not tested in the primary screen, some selected negative inactives, and several cases re-run in the concentration series for confirmatory purposes.

Compound	AC50	outcome
CCN(CC)C(=O)c1cc(S(=O)(=O)Cc2ccccc2)c(N2CCC(c3ccccc3)CC2)cc1N(CC)CCN(C)C	12 µM (active)	
O=C1c2ccccc2C(=O)N1CCc1noc(-c2ccc(CN3CCCCCC3)s2)n1	4.5 µM (active)	
CN(C)C(=O)C1(N2CCCCC2)CCN(CC[C@@]2(c3ccc(Cl)c(Cl)c3)CN(C(=O)c3ccccc3)CCO2)CC1	8.87 µM (active)	
NCc1cccc(C2CCN(C(=O)c3ccc(C#Cc4ccccc4F)o3)CC2)c1	9.09 µM (active)	
c1ccc(C[n+]2cccc3ccccc32)cc1	8.25 µM (active)	
CCOC(=O)O[C@H](C)OC(=O)c1ccc2c(c1)cc(C(=O)NC1CCN(C(C)C)CC1)n2Cc1cc(-c2ccc(Cl)s2)on1	16.6 µM (active)	
Clc1cc(Cl)c2c(c1)N=C1CCCCCN1C2	6.74 µM (active)	
COc1ccc2cc(S(=O)(=O)N[C@H](CC(=O)N[C@H](Cc3ccc(CN4[C@H](C)CCC[C@@H]4C)cc3)C(=O)N(C)C(C)C)c3ccc4c(c3)OCO4)ccc2c1	5.48 µM (active)	
Cc1cc2c(cc1C(F)(F)F)N(C(=O)Nc1ccc(Oc3cccnc3C)nc1)CC2		inactive
CCCCCCCCCCCC[N+](C)(C)C	4.49 µM (active)	
Cc1occc1C(=O)Nc1ccc(C(=O)N2CCC(F)(F)/C(=C\C(=O)N3CCC(N4CCCCC4)CC3)c3ccccc32)cc1	5.65 µM (active)	
CN(C)c1ccc(C(=C2C=CC(=[N+](C)C)C=C2)c2ccc(N(C)C)cc2)cc1	5.05 µM (active)	
COc1cc(C(=O)NC2CCN(C)CC2)ccc1Nc1ncc2c(n1)N(C1CCCC1)CC(F)(F)C(=O)N2C	9.85 µM (active)	
